High-throughput results deposited in PubChem BioAssay by several laboratories.
Keap1 Nrf2 FP: disrupts human Keap1 binding to Nrf2 peptide; Keap1 Kelch-Nrf2 peptide fluorescence polarization, 1536-well; inhibition, % at 9.4 µM; 340,000 tested, 0.15% active; in the data active = inhibition above about 12%; inconclusive = no clear call, values can overlap the other calls; inactive = below about 7.3%;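 note: human Keap1 Kelch domain with fluorescein labeled Nrf2 9mer peptide probe; higher means more block of Keap1 binding to Nrf2 peptide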
eLon inh: inhibitors of E. coli Lon protease; purified E. coli Lon protease, fluorescence polarization; inhibition, % at 7.94 µM; P0A9M0; 360,000 tested, 0.42% active; in the data active = inhibition above about 13%, passing the limit was not always enough
C-LANA FP: inhibitors of KSHV LANA C-terminal domain DNA binding; AID 504423; MBP-C-LANA/FAM-LBS DNA binding, fluorescence polarization; inhibition, % at 9 µM; 340,000 tested, 0.078% active;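 active = highest replicate inhibition at or above 60% at 9 µM, even if other replicates fall short; inactive = all replicates below 60% inhibition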
GLD-1 TGE inh: GLD-1-TGE RNA interaction inhibition (C. elegans); purified GLD-1 + fluorescein TGE RNA, fluorescence polarization; inhibition, % at 5.96 µM; Q17339; 320,000 tested, 0.44% active;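 active = percent inhibition above a per-plate cutoff, the plate mean of test compounds plus 3 SD, cut at about 30% in these data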
Target sequence (Q17339 whole entry, looked up): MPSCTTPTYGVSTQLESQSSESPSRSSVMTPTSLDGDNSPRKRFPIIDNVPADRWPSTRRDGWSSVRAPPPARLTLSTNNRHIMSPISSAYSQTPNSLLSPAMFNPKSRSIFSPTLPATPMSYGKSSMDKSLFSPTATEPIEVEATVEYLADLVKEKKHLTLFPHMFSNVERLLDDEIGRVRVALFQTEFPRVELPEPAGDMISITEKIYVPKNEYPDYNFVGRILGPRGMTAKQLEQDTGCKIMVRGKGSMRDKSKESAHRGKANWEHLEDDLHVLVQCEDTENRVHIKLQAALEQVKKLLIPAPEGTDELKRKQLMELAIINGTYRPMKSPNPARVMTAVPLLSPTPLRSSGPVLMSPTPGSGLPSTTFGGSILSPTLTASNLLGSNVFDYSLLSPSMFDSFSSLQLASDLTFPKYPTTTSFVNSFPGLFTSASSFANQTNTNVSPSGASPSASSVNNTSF
BCLXL inh: inhibitors of human Bcl-xL | Q07817 | GST-Bcl-xL / FITC-Bim BH3 peptide fluorescence polarization | inhibition, % at 10.9 µM | 320,000 tested, 0.7% active | AID 2129;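 active = inhibition above the mean of all tested compounds plus 3 SD, cutoff set per campaign, cut at about 30% in these data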;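 note: inhibitors lower millipolarization by displacing the labeled peptide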
Target sequence (Q07817 whole entry, looked up): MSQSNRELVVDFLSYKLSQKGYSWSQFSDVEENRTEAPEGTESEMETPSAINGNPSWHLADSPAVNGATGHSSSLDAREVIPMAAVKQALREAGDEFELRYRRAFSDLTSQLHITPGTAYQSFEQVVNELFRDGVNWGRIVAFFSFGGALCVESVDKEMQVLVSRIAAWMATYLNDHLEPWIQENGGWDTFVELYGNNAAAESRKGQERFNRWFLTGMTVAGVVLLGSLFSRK
MEX-5 binding: C. elegans MEX-5 TCR-2 RNA binding activity; activity score (negative = inhibition of binding), % at 10 µM; Q9XUB2; MEX-5/FITC-TCR2 RNA binding, fluorescence polarization; active compounds read low; 300,000 tested, 0.38% active;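 active = inhibition past about -25% in most replicates, and total fluorescence under double the plate's negative control median, limit read from the data; inconclusive = replicates evenly split on the limit, or fluorescence at least double controls; inactive = too little inhibition in most replicates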
eLon confirm: E. coli Lon inhibition confirmation | purified E. coli Lon, fluorescence polarization | AID 602230 | inhibition, % at 7.94 µM | shares compounds with eLon inh | 1,400 tested, 31% active; in the data active = inhibition above about 16%
Large screens that a line does not name were inactive (follow-up assays come after a bar, where shown). Only some compounds are listed: those with a hit (about 1.2% of all), similar ones and a draw of the others.

Cn1c(=O)c2[nH]c(-c3ccccc3)c(O)c2n(C)c1=O	eLon inh active, GLD-1 TGE inh active, BCLXL inh active, MEX-5 binding inconclusive | eLon confirm active
Cc1ccc(C2N(c3ccccc3)C(=O)N3CCCN23)cc1 (stereo not given)	eLon inh 36 | eLon confirm inactive
COc1ccc(C(=O)N=C2SC3CS(=O)(=O)CC3N2c2ccccc2)cc1OC (stereo not given)	eLon inh 19.4 | eLon confirm inactive
CCOC(=O)c1c(C(C)(C)C)oc2ccc(O)cc12	eLon inh 19.7 (no result: MEX-5 binding) | eLon confirm inactive
Cn1c(=O)c2[nH]c(-c3ccccc3Cl)c(O)c2n(C)c1=O	eLon inh 139, GLD-1 TGE inh 152, BCLXL inh 115 | eLon confirm inactive
CCOC(=O)c1c2c(c(=S)n(-c3ccccc3)c1N)CCC2	eLon inh 24.4 | eLon confirm inactive
COc1cc(C2Nc3cccc4cccc(c34)N2)ccc1O	none
COc1cccc(-n2c(Cc3cc(=O)[nH]c(=O)[nH]3)nnc2SCC(=O)N2CCCCC2)c1	eLon inh 16.2 | eLon confirm 22.6
COc1cccc(NC(=S)N2CCN(c3ccccn3)CC2)c1	eLon inh active | eLon confirm inactive
COc1ccc(C(=O)/C=C/Nc2ccc([N+](=O)[O-])cc2C)c(OC)c1	MEX-5 binding inconclusive
Cc1ccc2cc3c(N)c(C(=O)N4CCOCC4)sc3nc2c1	none
N#Cc1c(F)cccc1NCc1cccnc1	none
COC(C(=O)N/N=C/c1ccc(OCC(=O)N2CCOCC2)cc1)c1ccccc1 (stereo not given)	none
O=C(COC(=O)c1ccccc1SCC(=O)N1CCCC1)NCc1ccc(F)cc1	none (no result: Keap1 Nrf2 FP, C-LANA FP, GLD-1 TGE inh, BCLXL inh, MEX-5 binding)
CN1Cc2c(N3CCOCC3)nc(SCc3ccccc3)c(C#N)c2CC1(C)C	eLon inh 45 | eLon confirm inactive
COc1ccc(OC)c(NC(=O)Cc2nn(C)c(=O)c3ccccc23)c1	eLon inh 16 | eLon confirm inactive
OCCC1CN(Cc2ccsc2)CCN1C1CCCC1 (stereo not given)	eLon inh 20 | eLon confirm inactive
O=C(NNC(=O)c1ccccc1-n1cccc1)c1cncc(Br)c1	eLon inh 38 (no result: BCLXL inh, MEX-5 binding) | eLon confirm inactive
Cc1ccc(CNC(=O)/C(C#N)=C/c2ccc(C)s2)cc1	none
CCOc1ncccc1C(=O)OCC(=O)Nc1cc(S(=O)(=O)N(CC)CC)ccc1C	eLon inh 13.4 | eLon confirm inactive
Cc1ccc(C2C(C(=O)c3cccs3)=C(O)C(=O)N2c2nnc(C)s2)cc1 (stereo not given)	eLon inh 29, GLD-1 TGE inh 101, BCLXL inh 96, MEX-5 binding -67 | eLon confirm 61
CCc1c(C(C)S(=O)(=O)c2ccc(C)cc2)[nH]c(=O)n1-c1ccc(C)cc1 (stereo not given)	eLon inh 63 | eLon confirm inactive
Nc1cc2c3c(cccc3c1)C(=O)N(CCN1CCCC1)C2=O	eLon inh 94, GLD-1 TGE inh 36, BCLXL inh 125, MEX-5 binding -28 | eLon confirm 82
Cc1nn(C)cc1C1C2=C(CC(C)(C)CC2=O)N(c2ccccc2)C2=C1C(=O)CC(C)(C)C2	none
O=C(O)CSc1nnc(NC(=O)CN2CCOCC2)s1	none
CCC1(c2ccccc2)NC(=O)N(CC(=O)Nc2ccc3c(c2)CCC3)C1=O (stereo not given)	none (no result: Keap1 Nrf2 FP, C-LANA FP, GLD-1 TGE inh, BCLXL inh, MEX-5 binding)
O=C(NCc1ccccc1)C1Nc2ccc(OC(F)(F)F)cc2C2C=CCC12 (stereo not given)	none
CN(Cc1ccc(Cl)c(Cl)c1)C(=O)C1=CC=CN2CCS(=O)(=O)N=C12	none (no result: MEX-5 binding)
COc1ccc(N2C(=O)[C@@H]3[C@H](C2=O)[C@H](C(=O)c2ccc(OC(C)=O)cc2)N2N=CC=C[C@@H]32)cc1	none (no result: Keap1 Nrf2 FP, eLon inh, C-LANA FP)
Cc1oc2ccc(Br)cc2c(=O)c1-c1nn[nH]n1	eLon inh 21 | eLon confirm inactive
COc1cccc2c1C(=O)c1c(O)c3c(c(O)c1C2=O)CC(O)(C(=O)CO)CC3OC1CC(N(C)C)C(O)C(C)O1 (stereo not given)	Keap1 Nrf2 FP inconclusive, eLon inh active, C-LANA FP 113.7 (no result: GLD-1 TGE inh, BCLXL inh, MEX-5 binding) | eLon confirm active
CN(CC(=O)Nc1ccccc1Cl)C1CCCCC1	none
CCOC(=O)c1c(-c2ccccc2)nnn1-c1nc(OCC)nc(N2CCCCC2)n1	none
CCCCCn1c(=O)[nH]c2cc(C(=O)O)ccc2c1=O	none
O=C1N[C@@H](Cc2ccccc2)C(=O)N2[C@H]1C[C@]1([C@]34C[C@H]5C(=O)N[C@@H](Cc6ccccc6)C(=O)N5[C@H]3N(S(=O)(=O)c3ccccc3)c3ccccc34)c3ccccc3N(S(=O)(=O)c3ccccc3)[C@H]21	eLon inh 55 | eLon confirm inactive
O=S(=O)([N-]c1nc2ccccc2nc1-[n+]1ccccc1)c1ccccc1	none
CN(C)c1ccc(C(=S)N2CCCCC2)cc1	eLon inh 45.6 | eLon confirm inactive
Cc1cc2nc(-c3ccc(C#N)cc3)c(Cc3cccc(F)c3)n2c(C)c1Br	none (no result: Keap1 Nrf2 FP, C-LANA FP, GLD-1 TGE inh, BCLXL inh, MEX-5 binding)
CC1=NNC(=O)C1CCC(=O)N/N=C/c1ccco1 (stereo not given)	none
COc1ccc(OC)c(C(=O)COC(=O)c2cc(C)oc2C)c1	eLon inh 27.4 | eLon confirm inactive
CN1C(=O)c2cccc3c(Cl)ccc(c23)C1=O	none
O=C(Nc1ccc(Cl)cc1)Nc1ccc(S(=O)(=O)Nc2ncccn2)cc1	eLon inh 65 | eLon confirm 48
CCOC(=O)C1=C(N)Oc2cc(O)ccc2C1c1ccc(F)cc1F (stereo not given)	eLon inh 33.5 | eLon confirm inactive
O=C(NCCC1CCCCN1S(=O)(=O)c1ccc(F)cc1)C(=O)NCc1cccnc1 (stereo not given)	none
O=C(Nc1ccc(S(=O)(=O)Nc2ncccn2)cc1)c1ccc(Br)s1	eLon inh 28 | eLon confirm 34
O=C1Nc2ccccc2SC1=Cc1ccccc1	none (no result: Keap1 Nrf2 FP, C-LANA FP, GLD-1 TGE inh, BCLXL inh, MEX-5 binding)
COc1ccccc1CNC(=O)COC(=O)Cn1cnc2c1c(=O)n(C)c(=O)n2C	eLon inh 72 (no result: Keap1 Nrf2 FP, C-LANA FP, GLD-1 TGE inh, BCLXL inh, MEX-5 binding) | eLon confirm inactive
CCCCNC(=O)C1c2ccccc2OCC(=O)N1Cc1ccccn1 (stereo not given)	none (no result: Keap1 Nrf2 FP, C-LANA FP, GLD-1 TGE inh, BCLXL inh, MEX-5 binding)
CCC(=O)Nc1nc(C)c(Oc2ccccc2)c(=O)[nH]1	none
CC(C)C1NC2(C(=O)c3ccccc3C2=O)C2C(=O)N(c3ccc(F)cc3)C(=O)C12 (stereo not given)	eLon inh 50, GLD-1 TGE inh 120, BCLXL inh 80 | eLon confirm inactive
CCOc1cc(C(=O)Nc2ccc(S(=O)(=O)NC3=NCCCCC3)cc2)cc(Br)c1OC	none
O=C(N/N=C/C1C(c2ccccc2)C1(Cl)Cl)c1cccc(Cl)c1 (stereo not given)	eLon inh 22 | eLon confirm inactive
COc1ccc(NC(=O)NNc2cc(N3CCOCC3)nc(N3CCOCC3)n2)cc1	eLon inh 33.7 | eLon confirm inactive
